Experimental data: the supplement of paper PMC11417369
Whole data set: some 25,000 sequences, median “ln(normalized median fluorescence intensity)” near 6.7, cut for the highest 2% near 10. Many of the other results were omitted from the sample, so the highest values are more common in it than they were.

system: PfHDP1 homeodomain (GST-tagged); experiment: gcPBM binding intensity (ln(normalized median fluorescence intensity)); higher = stronger DNA binding
In short: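 Binding intensity values are the highest Masliner-normalised natural-log median intensity among replicate spots of either probe orientation. The binding step lasted 1 h in 1× PBS with 1% milk, 0.2 mg/ml BSA, 0.5% salmon testes DNA and 0.03% Triton X-100, using GST-tagged P. falciparum DNA-binding domains expressed in E. coli on an Agilent 4 × 180k array of primer-extended double-stranded 36-bp intergenic genomic probes plus negative controls. Alexa488 anti-GST antibody and a 488 nm scan detected bound protein.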

Row | Sequence | gcPBM binding intensity (ln)
1 | TTACTTGTTTATTTTTTTTTTTTTTTTTTTTTTGTT [TGCATGCA_negctrl_site103] | 5.62
2 | ATATATATATATATAGTGCACATTTATATAATTATT | 10
3 | TGATTCTAACTTATGGTGCAACATTATGGACACCGT | 10.5
4 | ATAATTATAAAATAAACACACATATATATTTATATG [CACACA_site440] | 6.29
5 | TAGAAATATATAAATTGTACATGTTTGTATAATATA [XGTACX_site2097] | 6.44
6 | ATTAAAAATTATATTTTATAAAAATTAAAAGAAATA [CACACA_negctrl_site65] | 6.47
7 | CTATTTTATATGTGCACACATATACACCCACAAATA [CACACA_site1131] | 10.1
8 | AAATATCTACATATTTGTACATATTTATACATATTT [XGTACX_site6300] | 6.12
9 | TTTTTATATAACCTTCTTAATTCTTTTTTTTTTTTT [XGTACX_negctrl_site591] | 6.16
10 | ATTTTACATATTTGCACACATATATTTAAATACATA [CACACA_site4627] | 10.8
11 | ATTTAATACAAATACACACACAAATATGTACCTATA [CACACA_site7718] | 7.02
12 | AACGGGTAATGCACAAAAAAAAAAAAATAAAATAAA [TGCATGCA_negctrl_site474] | 10.9
13 | CTATTTCAATTTAGTGCACACATTTTAATTTATAAG [CACACA_site2040] | 10.9
14 | AAAAATAAAATATATACATGCATATACATATTATAT [TGCATGCA_site668] | 6.31
15 | AAGGAGAAATATTGCACACGTGCAAAATGGTATGAG [CACACA_site259] | 10.8
16 | ACAAGATAATAGAGAAGTACTAATAAACATACACAA [XGTACX_site6617] | 6.9
17 | GAAAATAAAATAAATGCATGTAAATTTAATGTAATG [TGCATGCA_site996] | 6.88
18 | TGTAATCAAAAAAATAGTACATAAATTGTGTATACT [XGTACX_site5908] | 6.57
19 | CCACAAGTATATAGTAGTACAATTTTTTTCTCTTTA [XGTACX_site4403] | 6.12

Row | Sequence | gcPBM binding intensity (ln)
20 | AATCTAATATAATGCACACATAAAAAAAAAATCAAA [CACACA_site2714] | 10.2
21 | TATTTATACATACATACACACATATAGATTTATATT [CACACA_site7851] | 6.85
22 | CACAAAATAAATTAAACACACAACATCATATATGTA [CACACA_site846] | 6.57
23 | TATATATTTTTATGCACACACAAAGAAAATTTTCCT [CACACA_site2863] | 10.8
24 | AATATCATCAAACGCACACATACATAAATATATTAT [CACACA_site2174] | 7.74
25 | TATAACCGAATGTGTACACAAAATAATGTTATATAT [CACACA_site5627] | 7.77
26 | ATTAGTATATTTCTCTGTACTTACATTAAAATATAA [XGTACX_site2217] | 6.41
27 | ACATCATAAAATTTATGTACACATTTTTAATTATAC [XGTACX_site7759] | 6.51
28 | ATAATATATATATATGCATGTACATATTTATCTTTA [TGCATGCA_site32] | 6.74
29 | TTGCAATAATGTTGCACACTAAATAGTCATATATAA [CACACA_site263] | 9.77
30 | AAAAAAATAAGGTGCACACAAAAAAAAAAAAAAAAA [CACACA_site812] | 9.95
31 | ATATATATATTAAAGGTGCACAAATAAATATATACA [GTGCAC_site9532] | 9.88
32 | ATCTAAAAATTTTACGCACACAAGTAAAAAAAAAAA [CACACA_site2485] | 7.14
33 | ATATATGATGTATTTGTGCACATATATATATTATTA [GTGCAC_site9471] | 10.7
34 | AGCTCTTGTCATTTTGCACACACACCGGTATAGGTT [CACACA_site5654] | 10.4
35 | GTTGCACAATGTTACACACACAATATATATCGTTAA [CACACA_site1275] | 9.41
36 | TTTTTTTTTTTTTTTGCACACACATTGAATTATTAT [CACACA_site198] | 9.13
37 | ATATAATCTGAGTGCACACAAATAAATAAACATACA [CACACA_site422] | 10.2
38 | AACAATTAGAACTTTGCACACTTCTATATATTTTGT [CACACA_site674] | 10.2

Row | Sequence | gcPBM binding intensity (ln)
39 | AATGTGCAAACAAACTGTACTTTTTTTTTTTTTTTT [XGTACX_site928] | 10.6
40 | AATATAAACAGACACACACACATATAGATTTATATT [CACACA_site7382] | 6.8
41 | TTTTTGATGAAATATTATTTTCCTGACTTGGATTAA [CACACA_negctrl_site148] | 6.27
42 | GGGTTTTTAAAATGTAGTACATATGTAAACATCAAA [XGTACX_site1262] | 6.7
43 | TAATTCACATTTTATACACACATTCGAACCTTTTTT [CACACA_site3341] | 6.88
44 | TGAAATTTTATTAATGTGCACATATATTTATTGTTC | 10.8
45 | TTATGTTGTAAATGCACACATACATAAACTCAGTTT [CACACA_site5639] | 10.5
46 | AATGTATATATGTAATGTACATATATAATGTATATA [XGTACX_site6510] | 6.6
47 | AATCGAAATCGTGCACGGACACATGCAGTAGCCGAG [XGTACX_site6001] | 10.2
48 | CTTTTTTTAATATGCACACATATATTTTATATATTA [CACACA_site2077] | 10.3
49 | ATAATATAAATATACACACACACATATATATATATA [CACACA_site2905] | 9.28
50 | AAAATATAATATATTGCACACAAAAAGTGAATTATT [CACACA_site8489] | 10.6
51 | ATATATATATATAATGCACACATTATAAATTATGTA [CACACA_site5802] | 10.6
52 | AAATAATTATTTATCACACATATGTATTTATATATA [CACACA_site4589] | 6.66
53 | ATATAGTTGTCATATTGTACACTTTAGGGTTGGTTA [XGTACX_site7339] | 6.64
54 | TGTATAAATATATGCACACATATATATATTTATATA [CACACA_site3473] | 10
55 | TATATATATATATATGTGCACATTTTATTAAAATGT | 10.2
56 | ATATATAATAAATACACACACATGTATTTATAAATA [CACACA_site5135] | 6.8
57 | AAGCCTTAAAAGGAAAGTACGTATATATATATATAT [XGTACX_site8559] | 9.48
